From PubChem BioAssay (NCI)
This is part of a sample that, as a whole, favours compounds with a hit. Of some 83,000 tested, about 20% had one in any assay.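 Method: cells in 96-well plates; compound added at one concentration; 48 h incubation; percent growth measured; values under 10 scored active.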 Unmarked numbers belong to inactive results. Activity calls are given as the source filed them.

system: A549/ATCC NSCLC; test: NCI-60 one-dose screen, 48 h (100 = growth as untreated, 0 = no growth, -100 = all killed); conditions: 10 µM unless noted
Method: Growth inhibition of the A549/ATCC human Non-Small Cell Lung tumor cell line is measured as a screen for anti-cancer activity. Cells are grown in 96 well plates and exposed to the test compound for 48 hours. Compounds are tested at a single concentration, which is 10^-5 M for most compounds. The reported endpoint is percent growth (GI% or GIPRCNT), where numbers from 0 - 100% represent growth inhibition, and numbers from -100% - 0 represent cell death. For example, a value of 40 represents 60% growth inhibition. A value of 0 means no net growth occurred over the course of the experiment. A value of -40 indicates 40% of cells at the beginning of the experiment died by the end of the experiment. A value of -100 means all cells are dead at the end of the experiment.
NCI-60 Human Tumor Cell Lines Screen was performed using the standard one-dose NCI protocol, which is described in more detail at https://dtp.cancer.gov/discovery_development/nci-60/default.htm.
Compounds with GIPRCNT values below 10 were considered active. Activity score was based on GIPRCNT using the following formula: […]
Score is 0 for GIPRCNT values of 100 or above, 50 for GIPRCNT values of 0, and 100 for GIPRCNT values of -100.

SMILES	growth
Oc1cccc2ccc(-c3nnc(SCc4ccc(O)c5ncccc45)o3)nc12	15.9%
CC(C)(C)c1ccc(-c2nnc(-c3nc4ccccc4nc3Cl)o2)cc1	102%
Cn1ccnc1C(=O)/C=C/c1ccc(CNC(=O)c2ccc(F)cc2)cc1	27.6%
Cn1ccnc1C(=O)/C=C/c1ccc(CNC(=O)c2ccc(S(F)(F)(F)(F)F)cc2)cc1	16%
NS(=O)(=O)c1ccc(-n2cc(CN3CCCCC3)nn2)cc1	105%
N#Cc1c(Nc2ccccc2)nn2c(-c3ccc([N+](=O)[O-])cc3)ccnc12	94.4%
FC(F)(F)c1cc(Nc2cccc(Oc3ccc(NC4=NCCN4)nc3)c2)ccc1Cl	12.1%
O=C(NNc1nc2cc(F)c(F)cc2n2c(CN3CC4CNCC4C3)ccc12)c1cnccn1 (stereo not given)	16.9%
CC1=CC(=O)C2=C(C)CC(OC(=O)CCc3ccccc3)[C@@H]3[C@H](OC(=O)[C@@H]3C)[C@@H]12 (stereo not given in full)	89%
O=C1[C@H]2Cc3c([nH]c4ccccc34)[C@@H](c3ccc(Br)cc3)N2C(=O)CN1C1CCN(CC2CCCCC2)CC1	-77.3% (active)
N#C/C(=C\c1ccc(-c2ccc(Cl)cc2Cl)o1)c1ccc(F)cc1	100%
COc1ccc(CCOc2cc3c(cc2OC)CCN(C(=O)NCc2cocn2)C3c2ccc(C)cc2C)cc1 (stereo not given)	7.81% (active)
c1ccc(C(c2nc3ncncc3[nH]2)N2CSc3nc4ccccc4n3C2)cc1 (stereo not given)	107%
c1ccc(C(c2nc3ncncc3[nH]2)N2CSc3nc4ncncc4n3C2)cc1 (stereo not given)	92.2%
CC(C)(C)c1ccc(C(=O)Nc2nc3ccc(O)cc3s2)cc1	38.4%
O=C(NCCN1CCCC1)c1ccc(-c2nc3ccc4[nH]ncc4c3c3c2CCCC3)cc1	6.08% (active)
Cc1ccc(-c2nnc(SCc3ccc(O)c4ncccc34)o2)cc1	24.7%
CC(=O)N(C)C1CCc2c(sc(NC(=O)c3ccc(C(C)(C)C)cc3)c2C(N)=O)C1 (stereo not given)	39.8%
CNC(=O)c1cc(-c2ccc(NS(=O)(=O)c3ccc(C)cc3)cc2)nc2cccnc12	104%
O=C(CSc1nnc(-c2ccc(Cl)cc2)n1-c1ccccc1)Nc1cccc(Cl)c1	25.7%

SMILES	growth
COc1cc(/C=N/NC(=O)c2cn(C3CC3)c3c(OC)c(N4CC5CCCNC5C4)c(F)cc3c2=O)ccc1O (stereo not given)	-21.4% (active)
Cc1cc2nc(C(Cl)Cl)nc(-c3cccs3)n2n1	-23.5% (active)
CCc1ccc(SC2c3ccc(N(CC)CC)cc3Oc3nc(N)c(C#N)c(N)c32)cc1 (stereo not given)	-0.807% (active)
CC(=O)N1N=C(c2cccc(-n3cccc3)c2)CC1c1cccc(F)c1 (stereo not given)	95.2%
CCc1nn2c(C)cc(C)nc2c1Cc1ccc(/C=C/CN2CCN(CCOCCOCCN3CCN(C/C=C/c4ccc(Cc5c(CC)nn6c(C)cc(C)nc56)cc4)CC3)CC2)cc1	11.7%
NC(=O)c1c(NC(=O)c2ccc(F)cc2F)sc2c1CCC(=O)C2	106%
O=C(Nc1ccc2c(ccn2Cc2ccccn2)c1)c1ccnnc1	91.4%
Cn1ccnc1C(=O)/C=C/c1ccc(NC(=O)c2c(F)c(F)c(F)c(F)c2F)cc1	101%
CC[C@H](CO)Nc1ccc2ncc(C#Cc3cncc(C(=O)Nc4ccc(CN5CCN(C)CC5)c(C(F)(F)F)c4)c3)n2n1	-0.341% (active)
COc1cc(OC)c(/C=C/S(=O)(=O)Cc2ccc(OC)c(NC(=O)CCC(=O)NO)c2)c(OC)c1	24.6%
COc1ccc([C@@H]2[C@@H](O)C(=O)N2c2cc(OC)c(OC)c(OC)c2)cc1F	20.2%
COc1ccc2c(c1)c(CC(=O)[Se]CC#N)c(C)n2C(=O)c1ccc(Cl)cc1	-9.27% (active)
O=S(=O)(Nc1cccc2ccccc12)c1ccc(-c2cnc(C3CC3)o2)cc1	27.2%
CC(C)(C)n1cc(-c2ccnc(NCCCNS(=O)(=O)c3cccc(F)c3)n2)c(-c2ccc(Cl)c(O)c2)n1	93.6%
NC(N)=Nc1ccc(Oc2cccc(NC(N)=Nc3ccc(Br)c(C(F)(F)F)c3)c2)cc1	41.7%
Nc1ncc(-c2ccc3ncnc(N4CCc5cc(F)c(Cl)cc54)c3c2)cn1	10.4%
Cn1cc(CNc2nc3ccc(OC/C(=C/F)CN)cc3o2)ccc1=O	108%
COc1cc2oc(-c3cccc(C(=O)N[C@@H](CC(C)C)C(=O)OC(C)(C)C)c3)cc(=O)c2c(OC)c1OC	76%
CC1(C)[C@@H](O)CC[C@]2(C)[C@H]3CC[C@@H]4[C@H]5[C@H](C(=O)/C=C\c6ccccn6)CC[C@]5(O)CC[C@@]4(C)[C@]3(C)CC[C@@H]12	49.7%
Cc1nc(-c2ccccc2O)ccc1C(=O)N=Nc1c(O)[nH]c2ccc(Br)cc12	103%
